Assay results as given in PubChem BioAssay (NCATS).

Assay: qHTS drug screen for cell cycle checkpoint inhibitors in PARPi-resistant BRCA-mutant ovarian cancer cell lines. (AID 1963452)
Details: PEO1/OlaR viability, CellTiter-Glo luminescence, 96 h; measured here: PEO4 Z-AUC; stronger effect = lower value
How it was run: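 PEO1, PEO4 and PEO1/OlaR ovarian cancer cells, 600 per well, exposed 96 h at 37C to a dilution series. Viability read by CellTiter-Glo luminescence, normalized to DMSO and empty wells; activity summarized as Z-AUC.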
For `CCC(C)(C)C(=O)O[C@H]1C[C@@H](C)C=C2C=C[C@H](C)[C@H](CC[C@@H]3C[C@@H](O)CC(=O)O3)[C@H]21`, the Z-AUC was 2.06. `NC(=O)c1cnccn1` gave a Z-AUC of 0.41. For `OC[C@H](Cc1ccccc1)Nc1nc(Oc2ccc3c(c2)CCC3)nc2c1ncn2Cc1ccc(-c2ccccc2)cc1`, the Z-AUC was 0.323. Work on `COc1ccc2c3n(c(=NC(=O)c4cccnc4)nc2c1OC)CCN3` yielded a Z-AUC of -0.378. `O=C(c1cc(Cc2n[nH]c(=O)c3ccccc23)ccc1F)N1CCN(C(=O)C2CC2)CC1` showed a Z-AUC of 0.0684. Compound `O=C(Nc1cccnc1)N1CCC(Cc2cccc(Oc3ccc(C(F)(F)F)cn3)c2)CC1` has a Z-AUC of -1.18. `Cc1cc(Nc2nc(N[C@@H](C)c3ncc(F)cn3)ncc2Cl)n[nH]1` gave a Z-AUC of -1.3. `COc1ccc(C2=N[C@H](c3ccc(Cl)cc3)[C@H](c3ccc(Cl)cc3)N2C(=O)N2CCNC(=O)C2)c(OC(C)C)c1` showed a Z-AUC of 1.13. For `NC(=O)c1ccc(-c2nc(-c3ccc4c(c3)OCCO4)c(-c3ccccn3)[nH]2)cc1`, the Z-AUC was 0.167. Compound `NC(=O)c1ccc(-c2nc(-c3ccc4c(c3)OCO4)c(-c3ccccn3)[nH]2)cc1` has a Z-AUC of 0.909. In the case of `CCOc1ccn(-c2ccc(F)cc2)c(=O)c1C(=O)Nc1ccc(Oc2ccnc(N)c2Cl)c(F)c1`, the Z-AUC is reported as -0.86. For `C/C(=C\C(=O)Nc1ccccc1C(=O)O)c1ccc2ccccc2c1`, the Z-AUC was 0.827. With `CCCS(=O)(=O)Nc1ccc(F)c(C(=O)c2c[nH]c3ncc(-c4ccc(Cl)cc4)cc23)c1F` the Z-AUC was -0.427. With `CCc1cc(Nc2nccc(-c3c(-c4ccc(OC)c(C(=O)Nc5c(F)cccc5F)c4)nc4ccccn34)n2)c(OC)cc1N1CCC(N2CCN(S(C)(=O)=O)CC2)CC1` the Z-AUC was -0.933. In the case of `Nc1nc2[nH]cc(CCc3ccc(C(=O)N[C@@H](CCC(=O)O)C(=O)O)cc3)c2c(=O)[nH]1`, the Z-AUC is reported as 1.26. Work on `Cn1c(=O)c(F)c(Nc2ccc(I)cc2F)c2c(=O)n(C[C@@H](O)CO)cnc21` yielded a Z-AUC of -2.03. For `CN(C(=O)c1ccc(F)cc1C(F)(F)F)C1CCN(c2nnc(-c3ccnn3C)c3ccccc23)CC1`, the Z-AUC was -0.538. `CCCn1c(=O)c2[nH]c(C34CC5CC3C[C@@H](C5)C4)nc2n(CCC)c1=O` gave a Z-AUC of 0.158. `COc1c(Cl)cc2c([nH]c3cnccc32)c1NC(=O)c1cccnc1C` gave a Z-AUC of 0.857. `O=C1CCCC2=C1C(c1[nH]ncc1Cl)N=C(Nc1nc3ccccc3o1)N2` (stereo not drawn) showed a Z-AUC of 0.0586. For `N#CC[C@H](C1CCCC1)n1cc(-c2ncnc3[nH]ccc23)cn1`, the Z-AUC was 0.752. With `CS(=O)(=O)Oc1ccc2c(NC(N)=O)c(C(=O)c3ccc(Cl)cc3Cl)oc2c1` the Z-AUC was 1.11. For `S=C(NCc1ccc2c(c1)OCO2)N1CCN(c2ncnc3c2oc2ccccc23)CC1`, the Z-AUC was 0.0465. `Nc1ncnc2nc(-c3ccc(N4CCOCC4)nc3)cc(-c3cccc(Br)c3)c12` showed a Z-AUC of 0.514. For `CS(=O)(=O)c1ccc(C(=O)Nc2ccc(Cl)c(-c3ccccn3)c2)c(Cl)c1`, the Z-AUC was -0.353. With `CCOc1cc(N2CCC(O)CC2)ccc1Nc1ncc2c(n1)N(C)c1ccccc1C(=O)N2C` the Z-AUC was 0.379. `COCCNCCCn1c(C(=O)CF)c(-c2ccc(C)cc2)c2c(N)ncnc21` showed a Z-AUC of 1.22. Compound `C[C@@H]1CN(Cc2ccc(F)cc2)[C@@H](C)CN1C(=O)c1cc2c(C(=O)C(=O)N(C)C)cn(C)c2cc1Cl` has a Z-AUC of 0.299. Compound `OC(CCN1CCCCC1)(c1ccccc1)C1CC2C=CC1C2` (stereo not drawn) has a Z-AUC of -0.607. `CNC(=O)c1ccc(C)c(-n2c(C)cc(OCc3ccc(F)cc3F)c(Br)c2=O)c1` gave a Z-AUC of -0.46. With `Cc1ccnc(NS(=O)(=O)c2ccc(NC(=O)Nc3ccc(S(=O)(=O)Nc4nccc(C)n4)cc3)cc2)n1` the Z-AUC was 0.813. `COc1cc(Nc2ncc3c(n2)-c2ccc(Cl)cc2C(c2c(F)cccc2OC)=NC3)ccc1C(=O)O` showed a Z-AUC of -1.47. `COc1ccc(COc2cc3oc(=O)c4cc(C(C)O)ccc4c3cc2OC)cc1` (stereo not drawn) gave a Z-AUC of 1.09.
